Screening results as filed in PubChem BioAssay.
The entries come from a sample that favours hits as a whole.
mHTT-CaM PPI inh = disrupts binding of mutant huntingtin to calmodulin; actives 3.6% (n = 190,000); inhibition, % at 15 µM; AlphaScreen His-mHTT/GST-CaM binding, luminescence; P42858;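 note: 0% = both proteins with DMSO and 100% = one protein alone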
Pf apPOL inh = Pf-apPOL DNA polymerase inhibition. Recombinant Pf-apPOL, molecular beacon fluorescence, 1.5 h. inhibition, % at 10 µM. actives 0.25% (n = 210,000)
Numbers without * were called inactive; . = not tested or not shown. Cut-off read from the data, not from the text of the source: active = inhibition above about 50%; inactive = the rest.

SMILES	mHTT-CaM PPI inh	Pf apPOL inh
O=C(Nc1ccc2c(c1)OCO2)C1CCCN(c2cnn(Cc3ccccc3)c(=O)c2)C1 (stereo unspecified)	69*	-2
O=C(Nc1ccccc1)/C(=C\c1ccc(O)cc1)NC(=O)c1ccco1	-5	0
COc1cc(OC)cc(C(=O)Nc2ccc3sccc3c2)c1	-1	-1
COc1ccc(C2N(c3ccc(Cl)cc3)C(=O)C3CCCN32)cc1 (stereo unspecified)	-6	-3
C=CCc1ccccc1OCC(O)CN1CCN(C)CC1 (stereo unspecified)	-4	-1
CN(C)c1ncncc1N1CCC(C(=O)NCc2ccc(F)cc2)CC1	8	0
COc1ccc(NC(=O)N2CCc3nc[nH]c3C2)c(OC)c1	13	73*
O=C(O)c1ccc(NC2=CC(=NS(=O)(=O)c3ccc(Cl)cc3)c3ccccc3C2=O)cc1	82*	5
CN(Cc1ccccc1)C(=O)CCN1C(=O)c2ccccc2C1=O	0	-4
CC(=O)c1ccc2c(c1)C1C=CCC1C(c1cc3c(cc1Br)OCO3)N2 (stereo unspecified)	28	-3
CCCn1c(-c2ccc(S(=O)(=O)N3CCOCC3)cc2)csc1=Nc1ccccc1	18	-8
OCCNc1nc(NN2CCOCC2)nc2c1cnn2-c1ccc(Cl)cc1	5	0
Cc1ccc(S(=O)(=O)c2cc3c(=O)n4cc(C)ccc4nc3n(Cc3ccco3)c2=N)cc1	6	-3
CCC(C)NC(=O)c1c[nH]n2c(=O)c(Cc3ccccc3Cl)c(C)nc12 (stereo unspecified)	59*	-4
COc1cc(NC(=O)Nc2ccc(OC(F)(F)F)cc2)cc(C(F)(F)F)c1	.	6
Cc1c2cc(O)c(=O)cc-2oc2cc(O)c(O)cc12	100*	.
Cn1ccnc1SCC(=O)N1c2ccccc2C(C)(c2ccc(Cl)cc2)CC1(C)C (stereo unspecified)	61*	5
O=C(Cn1c2ccc(F)cc2c2ncn(Cc3ccccc3)c(=O)c21)Nc1cccc(F)c1	15	-2
O=C(c1cc(-c2ccncc2)nc2ccccc12)N1CCN(c2cccc(Cl)c2)CC1	91*	-6
O=C(COc1ccccc1)Nc1ccc(-c2nnc(-c3ccccc3)o2)cc1	-5	-14
COc1cccc(C2CC(c3ccc(C)c(C)c3)Nc3ncnn32)c1OC (stereo unspecified)	53*	-2
O=C(O)C1CSC(c2ccc([N+](=O)[O-])s2)N1 (stereo unspecified)	56*	-2
COc1ccc(S(=O)(=O)NCc2ccc(CNS(=O)(=O)c3ccc(OC)cc3)cc2)cc1	59*	-2
CCOc1ccc(C2=C/C(=C/c3ccc(C)c(OC)c3)C(=O)O2)cc1	-14	3
COc1ccc(C)cc1Nc1c(C(=O)N2CCCC2)cnc2nc(C)ccc12	0	-3
SMILES	mHTT-CaM PPI inh	Pf apPOL inh
Cc1nc2c(C(=O)NC(C)C)cnn2c(C)c1Cc1cccc(Cl)c1	70*	5
O=C(Cc1ccc(Cl)cc1)N(Cc1ccccc1)c1ccccn1	-3	3
Cc1nc(-c2cnccn2)[nH]c(=O)c1C	71*	-12
O=C(NCc1ccco1)C(=O)Nc1ccon1	-8	-5
CCCCNC(=S)N1CCc2cc(OC)c(OC)cc2C1COc1ccc2c(C)cc(=O)oc2c1 (stereo unspecified)	-1	-4
COc1ccc(C(CCN2CCCCC2)c2c(OC)cc(OC)c3c(-c4ccccc4)cc(=O)oc23)cc1 (stereo unspecified)	99*	-8
COc1ccccc1C1=NN(C(=O)CN2CCOCC2)C(c2ccccc2Cl)C1 (stereo unspecified)	38	-4
Nc1nc(-c2ccccc2)cc(=S)s1	51*	.
CC(=O)N1CCc2cc(Br)cc(S(=O)(=O)NC(C)C)c21	4	-4
Cc1ccc([C@H]2C[C@H](O)[C@@H](n3cc(C4CC4)nn3)CN2Cc2cccs2)cc1	100*	-4
Cc1cccc(-n2nc3c(c2NC(=O)c2ccco2)CSC3)c1	72*	2
CN(C)c1ccc(/C=C/C=C2/SC(=Nc3ccccc3)NC2=O)cc1	43	0
CSc1ccc(C=Nc2ccccn2)cc1	0	.
CC(/C=C1\SC(=S)N(CC(=O)O)C1=O)=C\c1ccccc1	.	-2
O=C1S/C(=C\c2ccc(O)c([N+](=O)[O-])c2)C(=O)N1c1ccccc1	18	-7
CC1CCN(CCCNc2ccc(-c3nc(-c4ccc(F)cc4)no3)cn2)CC1	35	-4
COC(=O)c1cc(OC)ccc1Oc1cccc(OC)c1	.	0
O=C(NCCCN1CCOCC1)c1cc2nc(-c3cccs3)cc(C(F)(F)Cl)n2n1	25	-4
O=C(c1ccc(Cl)cc1)N1CCC2(O)CCCCC2C1 (stereo unspecified)	2	-10
COc1cccc(-n2ccnc(NC(=O)c3ccc(C)cc3)c2=O)c1	-1	0
COc1ccccc1-c1nc(C2CCN(C(=O)c3ccc(F)c(Cl)c3)CC2)no1	92*	-2
Cc1ccc(-c2ccc(CN3C(C)C(=O)N(Cc4cn(CCC5OCCO5)nn4)CCS3(=O)=O)cc2)cc1 (stereo unspecified)	-1	-4
COc1ccccc1C1=NN(C(=O)CN2CCC(C)CC2)C(c2cccc(F)c2)C1 (stereo unspecified)	22	-7
COc1ccc(CNC2CCCC2)cc1Br	0	-7
N#CC1=C(N)C(C#N)(C#N)C(c2ccccc2I)C2CCCC=C12 (stereo unspecified)	11	-3
SMILES	mHTT-CaM PPI inh	Pf apPOL inh
Cn1nc(-c2nc(C3CC3)no2)c2c1CCN(C(=O)Nc1ccccc1)C2	12	0
COc1ccc(C(=O)N2CCCC(c3ccnc(Nc4cccc(F)c4)n3)C2)cc1 (stereo unspecified)	64*	-1
CCCCOc1ccc(C(=O)Nc2c3c(nn2-c2ccc(C)cc2)CS(=O)C3)cc1 (stereo unspecified)	33	-4
CCN(CC)c1ccc(NC2=C(n3nnc4ccccc43)C(=O)c3ccccc3C2=O)cc1	70*	-3
O=c1c(-c2ccccc2)coc2c3c(ccc12)OCN(C1CCCC1)C3	2	-1
O=C(NCc1cccc(C(F)(F)F)c1)c1cn2ccccc2n1	-4	-1
CN(C)c1ccc(-c2noc(-c3ccc(Br)cc3)n2)cc1	79*	-1
Cc1nc(C)c(-c2nnc(NC(=O)CCS(=O)(=O)c3ccccc3)o2)s1	19	5
CC(=O)c1ccc(NS(=O)(=O)c2ccc3[nH]c4c(c3c2)CCCCC4)cc1	70*	-1
Cc1ccccc1OCC(=O)NCCc1csc2nc(-c3ccccc3C)nn12	-1	-6
O=C(Nc1ccc(-c2nc3ccccc3s2)c(O)c1)c1ccccc1	-13	97*
Clc1ccccc1N1CCN(C/C=C/c2ccccc2)CC1	62*	-2
O=C1CCCC(=O)N1c1ccc(N2CCc3ccccc3C2)c([N+](=O)[O-])c1	37	-17
CCOC(=O)c1ccc(-n2c(C)ccc2C)cc1	.	-6
COC(=O)COc1ccc2c(c1)OC(=Cc1cc(OC)ccc1OC)C2=O	-4	-8
COc1ccccc1N1CCN(C/C=C/c2ccc(N(C)C)cc2)CC1	62*	-9
CSc1nnc2c(n1)OC(c1ccccn1)Nc1ccc(Br)cc1-2 (stereo unspecified)	22	-10
Cn1nc(C(=O)NCc2ccccc2)c2c1CCN(C(=O)c1ccc(F)cc1)C2	19	3
O=c1c2ccccc2c(-c2ccccc2)nn1-c1cc(N2CCN(CCO)CC2)ccc1[N+](=O)[O-]	46	-4
